# Screening results: PubChem, several laboratories
# Sampled rows, rich in hits. Any-hit rate of the full collection: about 2.2%.
# KLK7 zymogen act = activates the human kallikrein-7 zymogen. actives 0.9% (n = 370,000). P49862. AID 652039. activation, % at 7 µM. purified proKLK7, EDANS-DABCYL substrate fluorescence; 100% is mature enzyme control, 0% vehicle;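 active means activation above the mean of all tested compounds plus 3 SD, computed per campaign excluding outliers beyond control limits, cut at about 13% in these data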
# GC-B act = GC-B (human) receptor activation | P20594 | HEK293-GC-B cells, CNP EC30, cGMP TR-FRET; 0% at EC30 CNP, 100% saturating CNP | activation, % at 10 µM | actives 0.11% (n = 370,000);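 active means activation at 10 µM reaching about 35% in either raw or pattern-adjusted values, limit read from the data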
# ADAM10 inh = inhibitors of human ADAM10. O14672. recombinant ADAM10, EDANS/DABCYL FRET peptide cleavage, 3 h. inhibition, % at 7 µM. actives 0.62% (n = 370,000). AID 720582;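 active means inhibition above a per-campaign cutoff equal to the mean of compounds falling between control-based bounds plus 3 SD, cut at about 20% in these data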;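 further: 0% = DMSO wells while the 100% control is not disclosed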
# GC-A act = GC-A (human) enzyme activation; P16066; HEK293 GC-A cells, cGMP TR-FRET, EC30 ANP; 0% at EC30 ANP, 100% saturating ANP; activation, % at 10 µM; actives 0.14% (n = 370,000); in the data active means activation above about 40%
# ADAM17 inh = ADAM17 inhibition, QFRET primary screen; actives 0.83% (n = 370,000); recombinant ADAM17, EDANS/DABCYL FRET peptide cleavage; inhibition, % at 6.95 µM;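 active means inhibition above the mean of compounds lying between control limits plus 3 SD, set per campaign, cut at about 8.5% in these data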;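 further: 0% = DMSO-only wells as the low control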
# Target sequence (P78536 215-824 limits assumed): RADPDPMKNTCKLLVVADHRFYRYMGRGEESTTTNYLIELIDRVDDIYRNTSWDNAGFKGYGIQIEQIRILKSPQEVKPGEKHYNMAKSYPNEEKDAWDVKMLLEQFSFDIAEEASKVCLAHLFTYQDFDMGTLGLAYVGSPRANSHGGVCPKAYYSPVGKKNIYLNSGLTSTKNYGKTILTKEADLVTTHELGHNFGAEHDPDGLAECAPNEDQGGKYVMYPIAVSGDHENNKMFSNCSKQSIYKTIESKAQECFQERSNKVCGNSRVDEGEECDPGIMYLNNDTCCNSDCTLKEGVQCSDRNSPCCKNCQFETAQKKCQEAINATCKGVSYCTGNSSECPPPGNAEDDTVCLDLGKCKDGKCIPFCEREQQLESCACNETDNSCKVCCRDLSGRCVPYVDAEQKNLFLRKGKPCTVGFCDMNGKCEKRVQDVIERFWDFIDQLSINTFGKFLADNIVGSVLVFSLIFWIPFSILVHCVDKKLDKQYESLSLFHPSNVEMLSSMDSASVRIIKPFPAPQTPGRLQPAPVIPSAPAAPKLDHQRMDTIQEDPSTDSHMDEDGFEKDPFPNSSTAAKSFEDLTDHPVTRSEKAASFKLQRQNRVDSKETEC
# The depositor's hits bear a star; i = inactive; . = not tested or not shown; ! = repeats disagree.
SMILES,KLK7 zymogen act,GC-B act,ADAM10 inh,GC-A act,ADAM17 inh
CCOC(=O)c1c(-c2ccc(C)o2)csc1NC(=S)NC(=O)c1ccccc1Br,0,37*,15,18,7
C#CCNC(=O)C[C@@H]1C[C@]2(C(=O)OCC)CCC3=C2N(CCC3)C1=O,0,1,0,-1,-3
CSCC[C@H](NC(=O)[C@H](Cc1ccccc1)n1c(=O)[nH]c2ccccc2c1=O)C(=O)N1CCC[C@H]1C(=O)O,0,83*,-18,6,-1
S=C(NN=C(c1ccccc1)c1ccccn1)N(Cc1ccccn1)Cc1ccccn1,0,0,78*,1,72*
O=C(NCCS(=O)(=O)N1CCN(c2ccccc2F)CC1)c1ccc(F)c(F)c1,0,64*,0,0,-3
O=c1oc(-c2ccccc2)cc2ccccc12,-2,-9,-432,-1,-104
O=C(C1CCN(c2cncnc2)CC1)N1CCCC1,0,-3,-4,-4,-4
Cc1ccc(-c2cc(C(F)F)nc(S(C)(=O)=O)n2)cc1,2,1,-37,74*,-13
Cc1ccc(C(=O)COc2ccc3ccc(=O)oc3c2)cc1,0,-2,-15,-1,-4
CCCC(=O)Nc1nc(-c2ccc(Cl)s2)cs1,0,1,0,55*,0
CCOC(=O)N1CCN(C(=O)CSCC(=O)Nc2nc(-c3ccc(Cl)s3)cs2)CC1,0,-7,-8,42*,1
CC(=O)Nc1cc(OC(C)=O)c2nonc2c1OC(C)=O,40*,4,-73,-5,-22
O=C(CSc1nnc(-c2ccccn2)n1-c1ccc(Cl)cc1)Nc1cccc2ccccc12,1,-17,7,-4,1
O=C(CCc1ccccc1)N[C@H]1[C@@H](OC(=O)c2cnccn2)CCC[C@]12C(=O)N(Cc1ccccc1)c1ccccc12,0,-1,-4,-12,0
C[C@H](O)[C@@H]1C(=O)N2CCc3c([nH]c4c(-c5ccc6c(c5)OCO6)cccc34)[C@@H]2C[C@@H]1N(C)C(=O)c1ccccc1F,1,-10,10,-5,5
O=S1(=O)c2ccc(Br)cc2OC[C@@H](Cc2ccccc2)N1Cc1cn(Cc2ccc(Cl)cc2)nn1,0,6,-4,-6,-2
C=CCn1c(COc2ccc3c(c2)CCCC3)nnc1SCC(=O)Nc1cccc(SC)c1,0,-8,31*,0,16*
C=CCN1C(=O)[C@@H](CC(=O)NCC2CCCCC2)[C@]2(C(=O)OCC)CCCCC/C=C/12,0,4,2,1,3
CC1(C)Oc2ccc(C(=O)NC3CCCC3)cc2NC1=O,-1,7,-3,4,1
COc1ccc(-c2ccc(CCC(=O)O)o2)cc1,-1,-3,-41,1,-16
CN(c1cccc(NC(=O)CN(c2ccc(Cl)c(Cl)c2)S(=O)(=O)c2ccccc2)c1)S(C)(=O)=O,0,0,18,-4,7
COc1ccccc1-c1cc(C(F)(F)F)nc(S(=O)(=O)CCCC(=O)Nc2cc(C)on2)n1,0,10,-10,76*,-4
O=C(CCc1ccccc1)N[C@H]1[C@H](OC(=O)c2ccco2)CCC[C@]12C(=O)N(Cc1ccccc1)c1ccccc12,0,-4,8,-5,5
CCOC(=O)c1c(NC(=S)Nc2ccccc2)sc2c1CCN(CC)C2,75*,10,-255,5,-92
S=C(Nc1ccccc1Cl)OCCN1CCCC12CCC(c1ccccc1)CC2 (configuration not stated),.,0,-4,-2,-7
SMILES,KLK7 zymogen act,GC-B act,ADAM10 inh,GC-A act,ADAM17 inh
CC(=O)N[C@H]1C[C@@H]2O[C@H](CO)CC[C@@H]2O[C@@H]1CCc1ccc(-c2ccc(F)cc2)cc1,1,3,-7,33,-3
Clc1cccc(CSc2nnc(-c3c[nH]c4ccccc34)o2)c1,1,5,21*,3,4
CCS(=O)(=O)c1ncc(Cl)c(C(=O)Nc2ccc(S(=O)(=O)N(C)c3ccccc3)cc2)n1,5,41*,-3,62*,-5
CC(C)[C@H](N)C(=O)N[C@H](C(=O)N1CCC2CCN(S(=O)(=O)c3ccccc3)CC21)C(C)C (some centres not stated),0,0,-2,3,-3
Cn1cc(S(=O)(=O)N2CCCC2)cc1C(=O)NCc1ccccc1Cl,0,2,-7,-1,-2
COc1cccc(CC(=O)O[C@@H]2CCC[C@@]3(C(=O)N(Cc4ccccc4)c4ccccc43)[C@H]2NC(=O)CCc2ccccc2)c1,1,1,15,1,7
COC(=O)c1ccc(S(=O)(=O)N2CCC(NC(=O)Cc3ccccc3)CC2)cc1,0,0,-1,4,1
COC(=O)C[C@@H]1CC[C@@H]2[C@H](COc3ccc(NC(=O)Nc4c(C)noc4C)cc3C(=O)N2C)O1,0,-10,-3,2,-3
Cc1cccnc1NC(=S)NC(=O)c1cncc(Br)c1,32*,2,-54,0,-20
COCCn1c(SCC(=O)Nc2ccccc2F)nc2c([nH]c3ccccc32)c1=O,-2,2,-14,55*,-5
COc1ccc(-c2cc(C(F)F)n3ncc(C(=O)N4CCN5CCCC5C4)c3n2)cc1 (configuration not stated),24*,2,i,2,-159
CC1=C[C@]2(C[N+](Cc3ccccc3)=C(N)N2)n2c(=O)n(-c3ccccc3)c(=O)n2C1,0,2,-2,-2,3
CCOC(=O)N1C(=O)C[C@](Sc2ccc(OC)cc2)(C(=O)N2CCOCC2)[C@H]1c1ccc(OC)cc1,1,-2,-6,-1,-2
CCOC(=O)NC(NC(=S)Nc1ccc(OCC)cc1)C(Cl)(Cl)Cl (configuration not stated),-1,7,-2,-1,0
O=C(CSc1nnc(CNc2ccc(F)cc2)o1)N1c2ccccc2Sc2ccccc21,-1,-3,24*,-6,8
Cn1cc([N+](=O)[O-])c(C(=O)Nc2nc(-c3ccc(Cl)cc3)cs2)n1,0,-2,14,60*,4
C[C@@H]1CCCN1c1cccc2c1S(=O)(=O)N(C1CC1)CCCO2,1,3,-11,-2,-2
O=c1oc(-c2ccccc2)cc(Cl)c1Cl,347*,9,-18,16,-8
COc1cc(-c2nc3ccc(C)cn3c2Nc2ccc3c(c2)OCCO3)ccc1O,-6,39*,-386,36,-206
Clc1c(-c2ccccc2)nc2ccccn12,0,-4,-61,-5,-21
CCOC(=O)CSc1nc2c(sc3ccc([N+](=O)[O-])cc32)c(=O)n1Cc1ccco1,0,50*,-5,48*,-1
